Sampled rows, rich in hits. Any-hit rate of the full collection: about 19%.
IL-1B inflam inh: qHTS for Inhibitors of Inflammasome Signaling: IL-1-beta AlphaLISA Primary Screen; THP-1 LPS/ATP IL-1B secretion, AlphaLISA, 16 h; active compounds read low; activity change, % at 57.5 µM; hit rate 4.7% among 360,000; in the data active means activity change below about -50%; inconclusive means mostly about -30% to -49%
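Secreted IL-1B measured by AlphaLISA bead assay after 16 h compound exposure of THP-1 cells; compounds (final up to 57.5 uM) added 1 h before LPS (250 ng/mL) and ATP (1.25 mM) stimulation; lower signal means less secretion.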
DT40 TDP1 CPT: qHTS for Inhibitors of human tyrosyl-DNA phosphodiesterase 1 (TDP1): qHTS in cells in presence of CPT; chicken DT40 Tdp1-/-;hTDP1 cells + 20 nM CPT, ATP luminescence, 48 h; Potency, µM (top dose mostly 46.2 µM), for inactives: top-dose activity change, negative = growth inhibition, hits mostly inhibitors; hit rate 12% among 420,000; AID 686979, 2013; further: potency means the concentration at half of the fitted maximal effect; nearly all actives have a fitted effect of over 55% in size
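Chicken DT40 Tdp1-/- cells stably complemented with human TDP1 were seeded at 400 cells/well in medium containing 20 nM camptothecin, exposed to pin-transferred compounds, and grown at 37 °C for at least 48 hr. Viability was read as ATP luminescence.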
uPA generation: qHTS for Inhibitors of Cell Surface uPA Generation; Potency, µM (top dose mostly 38.3 µM), for the others: at the top dose activity change, negative = inhibition, hits mostly inhibitors; hit rate 0.31% among 330,000; AID 540303, 2011; cell surface uPA generation assay, qHTS; active means well fitted inhibition curve with a large enough effect; inconclusive means small, poorly fitted or top-dose-only effect; inactive means no such curve, though single readings can be large or run the other way; tested in mouse RAW 264.7 cells; further: potency means the concentration at half of the fitted maximal effect; nearly all actives have a fitted effect of over 55% in size
TDP1 cell noCPT: qHTS for Inhibitors of human tyrosyl-DNA phosphodiesterase 1 (TDP1): qHTS in cells in absence of CPT | Potency, µM (doses to about 46.2 µM), for inactives: top-dose activity change, negative = growth inhibition, hits mostly inhibitors | AID 686978, 2013 | DT40 Tdp1-/- hTDP1 cells, no CPT, ATP luminescence, 48 h | hit rate 15% among 420,000; further: potency means the concentration at half of the fitted maximal effect; nearly all actives have a fitted effect of over 55% in size
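A cellular qHTS used chicken DT40 cells lacking endogenous Tdp1 but carrying stably transfected human TDP1. Compounds were applied without camptothecin, and cell growth kinetics were judged by ATP-dependent luminescence after ≥48 hr.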
HT1080 IDH1KD tx: qHTS for induction of synthetic lethality in tumor cells producing 2HG: qHTS for the HT-1080-IDH1KD cell line; Potency, µM (top dose mostly 46.1 µM), for inactives: at the top dose activity, negative = toxicity, usual class: cytotoxic; AID 686971, 2013; hit rate 2% among 360,000; HT-1080 IDH1 knockdown viability, ATP luminescence, 48 h;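 further: potency means the concentration at half of the fitted maximal effect; 0% = DMSO wells and -100% = cell-free medium wells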
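Knockdown cells (IDH1KD HT-1080) received compounds 2 h after plating at 750 cells/well and were kept 48 h at 37 °C in 5% FBS RPMI. A CellTiter-Glo luminescence read gave % activity for curve fitting.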
HT1080NT lethal: qHTS for induction of synthetic lethality in tumor cells producing 2HG: qHTS for the HT-1080-NT fibrosarcoma cell line. HT-1080-NT fibrosarcoma viability, CellTiter-Glo ATP luminescence, 48 h. Potency, µM (top dose mostly 46.1 µM), for inactives: at the top dose activity, negative = less viability, hits mostly cytotoxic. hit rate 1.6% among 360,000. AID 686970, 2013;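 further: NT is the 2HG producing partner of a matched IDH1 knockdown line; potency means the concentration at half of the fitted maximal effect; 0% = DMSO-treated cells and -100% = media-only wells without cells; nearly all actives have a fitted effect of over 55% in size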
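Read-out is CellTiter-Glo luminescence after 10 minutes at room temperature, following 48 hours' compound treatment of HT-1080-NT cells (750 cells/well, RPMI, 5% FBS, 37 degrees C).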
Active calls of the source: *; ? = inconclusive; nt = no result shown; [ ] = dose if it differs, or a comment. Unless noted, the call rests on the fitted dose curve; in most records, active means well fitted curve in the direction sought with a large enough effect; inconclusive means small, poorly fitted or top-dose-only effect, or another doubt; inactive means no such curve, though single readings can be large; an effect the other way counts as inactive or inconclusive. Unless noted, on the % scale 0 is the no-effect control and ±100 the full control effect.

SMILES | IL-1B inflam inh | DT40 TDP1 CPT | uPA generation | TDP1 cell noCPT | HT1080 IDH1KD tx | HT1080NT lethal
CC(C)NC(=S)N/N=C/C1=CCC2CC1C2(C)C (configuration not stated) | 15.3 | ? | -4.8% | ? | 3.2% | 14.1%
CC(=O)N1CCc2cc(S(=O)(=O)CCC(=O)N(C)Cc3ccco3)ccc21 | -15.1 | -3.8% | 1.9% | 1.6% | 11.9% | 13.6%
COc1cccc(-c2cnc(C(O)c3ccc(-c4ccccc4)cc3)[nH]2)c1 (configuration not stated) | 3.6 | ? | nt | ? | ? | ?
CC1(C(=O)NS(=O)(=O)c2ccc(C#N)cc2)CCN1C(=O)C1(c2ccc(Cl)cc2)CC1 (configuration not stated) | 0.0 | -25.2% | nt | -7.4% | 15.8% | 26.4%
Cc1ccc(NC(=O)CCS(=O)(=O)c2cccc3nsnc23)c(C)c1 | nt | 4.1% | nt | -5.3% | nt | nt
O=C(Oc1ccc(Cl)c2cccnc12)N1CCOCC1 | 0.0 | -1.3% | 1.5% | -11.0% | 3.2% | -1.7%
Cc1ccccc1N1CC(c2nc3ccccc3n2CCC2CCCCC2)CC1=O (configuration not stated) | nt | 13µM* | nt | 10.3µM* | nt | nt
CCOC(=O)c1nnn(C(CC)C(=O)Nc2ccc(F)cc2)c1C(=O)OCC (configuration not stated) | nt | -7.6% | nt | -12.5% | nt | nt
O=C(Nc1cccc(F)c1)c1c(O)c2ccccc2[nH]c1=O | 6.4 | -10.3% | 3.5% | -18.1% | 0.5% | 5.3%
CCOc1ccccc1NC(=O)Nc1cccc(NC(C)=O)c1 | -0.6 | -17.7% | 8.3% | -20.4% | -1.6% | 0.0%
COc1ccc(N2CCN(Cc3nc4c(c(=O)[nH]c(=O)n4C)n3CC(C)C)CC2)cc1 | nt | -5.1% | nt | -6.9% | nt | nt
CN(CC(=O)Nc1ccc(F)cc1)C(=O)COC(=O)c1cc(Br)c(Br)s1 | -0.7 | -5.2% | 15.9% | ? | 0.0% | -0.8%
CCCCn1c(=N)n(CC(=O)C(C)(C)C)c2ccccc21 | 0.0 | 23.1µM* | 1.2% | ? | ? | -26.4%
CCCOc1ccccc1-n1sc2c(c1=S)-c1cc(OC)cc3c1N(C(=O)C3=O)C2(C)C | -4.0 | 16.4µM* | -2.6% | 16.4µM* | ? | ?
Cc1ccc(C)n1-c1nnc(N2CCCC(C(=O)NCc3ccc(Cl)cc3)C2)s1 (configuration not stated) | nt | ? | nt | 9.2µM* | nt | nt
CCN(CC)S(=O)(=O)c1ccc(N2CCOCC2)c(NC(=S)NC(=O)c2ccco2)c1 | ? | 10.3µM* | -2.0% | ? | -13.2% | -24.0%
O=C(c1cc(-c2ccc(Br)cc2)nc2ccccc12)N1CCC1 | ? | ? | -0.2% | ? | -1.6% | -9.1%
O=C(COc1ccc2ccccc2c1)Nc1ccncc1 | -0.4 | ? | -0.1% | 16.4µM* | -26.4% | -16.1%
CC[C@H](CO)Oc1cc(NCc2cccc(N)c2)c2ncn(C(C)C)c2c1 | 160.6 | 25.9µM* | nt | ? | ? | ?
NCC1CCC(C(=O)O)CC1 (configuration not stated) | nt | 7.4%[21.1 µM] | nt | -8.6%[21.1 µM] | nt | nt
CCOc1ccccc1CNC(=O)c1ccc(NC(=O)C2=CSCCO2)cc1 | -6.3 | ? | -16.7% | 23.1µM* | 0.8% | 0.0%
CCCS(=O)(=O)c1c(S(=O)(=O)CCC)c2c(C)cccn2c1C(N)=O | 8.8 | -15.4% | 3.1% | -9.7% | 1.6% | -3.6%
CC1Cc2ccccc2N1C(=O)CSc1nnc2c(n1)[nH]c1ccc(F)cc12 (configuration not stated) | ? | ? | 0.9% | 20.6µM* | 0.0% | -2.6%
COc1ccccc1NS(=O)(=O)c1ccc(C)c(C(=O)N2CCN(c3ccc(O)cc3)CC2)c1 | 0.0 | 14.6µM* | -6.0% | 13µM* | -3.1% | 9.0%
C=C(C)CNC(=S)N/N=C/C1=CCC2CC1C2(C)C (configuration not stated) | 9.7 | 7.31µM* | 0.5% | 7.31µM* | 7.5% | 3.9%
SMILES | IL-1B inflam inh | DT40 TDP1 CPT | uPA generation | TDP1 cell noCPT | HT1080 IDH1KD tx | HT1080NT lethal
Cc1cccc(N2CCN(C(=O)c3c(C)nn(Cc4ccccc4Cl)c3C)CC2)c1C | ? | 9.2µM* | -5.2% | 10.3µM* | ? | ?
CCN(CC)S(=O)(=O)c1ccc(N2CCOCC2)c(NC(=O)Cc2ccccc2)c1 | 0.0 | 2.8% | -0.2% | 4.4% | 0.8% | 5.2%
CCc1ccc2c(Cl)c(C(=O)N/N=C/c3c[nH]c4ccccc34)sc2c1 | -50.1* | 20.6µM* | -13.8% | ? | 1.9%[9.24 µM] | ?
COc1cc(SC)ccc1C(=O)Nc1ccc(OCC(=O)N2CCOCC2)cc1 | nt | -7.2% | ? | ? | -0.3% | -7.7%
CCOc1ccccc1CNC(=O)c1ccc(NC(=O)N2CCSc3ncccc32)cc1 | nt | 20.6µM* | nt | 14.6µM* | nt | nt
CCN(CC)S(=O)(=O)c1ccc2c(c1)N(CC(=O)N1CCN(c3cccc(Cl)c3)CC1)C(=O)CO2 | nt | 16.4µM* | nt | ? | nt | nt
CCc1c(C)nc2ncnn2c1NCCc1ccc(OC)c(OC)c1 | 14.9 | 14.6µM* | nt | 13µM* | -16.4% | -6.2%
CCOc1cc(/C=N/NC(=O)C2CC2)ccc1OC(C)C | 39.1 | -4.9% | -1.9% | -10.9% | 7.1% | 11.1%
CCOC(=O)C1CCCN(c2cc(=O)n(C3CCCCC3)c(=O)[nH]2)C1 (configuration not stated) | 8.4 | -11.9% | -5.2% | -6.7% | -4.5% | -5.9%
O=C(NCc1ccco1)/C(=C/C=C\c1ccccc1)NC(=O)c1ccc(Br)o1 | -8.2 | 16.4µM* | -6.2% | ? | ? | -0.4%
O=C(Nc1ccc(C(=O)N2CCOCC2)cc1)c1cc(-c2cccnc2)nc2ccc(Br)cc12 | -53.1* | 2.31µM* | -21.6% | 2.31µM* | -25.1% | -29.4%
Cc1ccc(-c2ccc(C(=O)Nc3cccc(F)c3)o2)c2ccccc12 | -5.1 | ? | -15.6% | 20.6µM* | -5.8% | 0.0%
COc1ccc2c(c1)NC(c1ccc(Cl)cc1)=NC(c1cccs1)=N2 | nt | 29.1µM* | nt | -76.2% | nt | nt
O=C(NCc1cccnc1)c1cc(C2CCCCN2C(=O)CCCc2ccccc2)on1 (configuration not stated) | 27.6 | 29.1µM* | nt | ? | 0.0% | -3.5%

Screens deposited in PubChem by National Center for Advancing Translational Sciences (NCATS).
